The source of these data is PubChem BioAssay.

Test [1] deals with Wnt5a (protein binding on small-molecule microarray). Put plainly: small molecules binding Wnt5a protein – biophysical, small-molecule microarray, 635/667 nm fluorescence, primary screen (AID 1142).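 Note: fluorescence read at 667 nm with signal to noise per printed feature.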 The note with it: 635 nm fluorescence, higher = more signal.
A short description of test [2]: ATP-based viability of Huh7 replicon cells – cell-based, CellTiter-Glo luminescence, basal, 48 h, cytotoxicity control for HCV replication inhibitor project, primary screen (AID 1143).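 Note: Huh7 hepatoma cells carrying a hepatitis C replication reporter with no stimulus; test concentration not given here.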 The note with it: higher = more signal, called active from +8 up or from −8 down.
A short description of test [3]: Pseudomonas biofilm growth suppression – PAO1 strain, BacTiter-Glo luminescence, LB-PBS, primary screen (AID 1144). The conditions noted are these: P. aeruginosa PAO1 biofilm, 12 h, higher = more signal.
Test [4] can be described thus: basal CRE-LacZ reporter activity in PC12 – cell-based, unstimulated, primary screen (AID 1145). The note with it: no forskolin, luminescence, 4.5 h, higher = more signal, called active from +8 up or from −8 down.
A short description of test [5]: forskolin-driven CRE-LacZ activity in PC12 – cell-based, CRE-LacZ reporter, forskolin-stimulated, primary screen (AID 1146).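 Note: PC12 cells with 6xCRE LacZ reporter stimulated by forskolin 10 µM; beta-galactosidase reporter signal reflecting CREB driven transcription.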 The conditions noted are these: luminescence, 4.5 h, higher = more signal, called active from +8 up or from −8 down.
The target of test [6] is Streptavidin (Streptomyces avidinii) (UniProt P22629). The test is described as follows: compounds binding control protein streptavidin – biophysical, small-molecule microarray, 635/667 nm fluorescence, artefact control for SMM compound annotation, primary screen (AID 1147).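 Note: signal reflects streptavidin binding to arrayed compounds as a control protein.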 The conditions noted are these: higher = more signal.
Sequence of Streptavidin (Streptomyces avidinii) (P22629 whole entry, looked up): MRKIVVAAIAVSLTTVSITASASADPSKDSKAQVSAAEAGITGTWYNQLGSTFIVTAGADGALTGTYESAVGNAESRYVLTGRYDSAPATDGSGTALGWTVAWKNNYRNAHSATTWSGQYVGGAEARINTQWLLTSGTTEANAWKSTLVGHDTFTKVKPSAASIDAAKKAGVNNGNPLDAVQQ
The nature of test [7]: probe aInhba binding on compound microarray – biochemical, small-molecule microarray, 635/667 nm fluorescence, primary screen (AID 1148).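 Note: score merges 667nm spot fluorescence with signal-to-noise for antibody binding to printed compounds.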 The conditions noted are these: higher = more signal.
The target in test [8] is Torsin-1A (Homo sapiens) (UniProt O14656). The test is described as follows: TOR1A wild-type binding on microarray – cell lysate, small-molecule microarray, lysate, 635/667 nm, primary screen (AID 1149). The conditions noted are these: COS7 hTOR1A-WT lysate, 635 nm fluorescence, higher = more signal.
Sequence of Torsin-1A (Homo sapiens) (O14656 whole entry, looked up): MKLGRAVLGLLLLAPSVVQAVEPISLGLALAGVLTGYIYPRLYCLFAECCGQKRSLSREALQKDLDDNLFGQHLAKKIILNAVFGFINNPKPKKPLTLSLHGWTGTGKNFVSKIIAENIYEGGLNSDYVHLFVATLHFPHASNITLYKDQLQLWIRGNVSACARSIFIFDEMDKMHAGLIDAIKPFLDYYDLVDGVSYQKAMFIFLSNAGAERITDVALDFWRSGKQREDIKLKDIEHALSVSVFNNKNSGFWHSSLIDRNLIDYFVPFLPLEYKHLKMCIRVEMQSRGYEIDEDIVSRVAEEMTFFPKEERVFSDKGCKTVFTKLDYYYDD
The target is the same in test [9]. Put plainly: torsin A mutant lysate binding on microarrays – cell lysate, small-molecule microarray, COS7 lysate, 635/667 nm fluorescence, primary screen (AID 1150).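 Note: score pools 667 nm emission and signal to noise measuring lysate protein binding.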 The conditions noted are these: COS7 hTOR1A mutant lysate, 635 nm fluorescence, higher = more signal.
For test [10], the system named is Sonic hedgehog protein (Shh). Put plainly: Sonic hedgehog microarray binding compounds – biochemical, small-molecule microarray, 635/667 nm fluorescence, primary screen (AID 1151).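 Note: Shh protein binding to compounds spotted on small-molecule microarray slides; score combines spot fluorescence intensity with signal-to-noise across triplicate slides.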 The note with it: 635 nm fluorescence, higher = more signal.

Active and inactive are the calls of the source. Unless noted, the rule behind the calls is not given here.

As for `O=C1[C@@]23C=C(Br)[C@H](C[C@@H]2COC3)[C@]12CO2`, the composite z-score in test [1] is -0.139; in [6], -1.08; in [7], -0.204; with Torsin-1A (Homo sapiens) [8], -0.672; with Torsin-1A (Homo sapiens) [9], -0.666; in test [10], -0.0003. In addition, the z-score in [2] was -0.38 (inactive); in [3] it was -0.00184 (inactive); in test [4], 1.04 (inactive); in [5], 1.78 (inactive).

On to `COC(=O)[C@H](Cc1ccccc1)N[C@H](/C=C/C1CC1)[C@@H](O)Cc1ccccc1`, for which the composite z-score in [1] was -0.711; in test [6], -0.841; in test [7], -0.322; with Torsin-1A (Homo sapiens) [8] it was -0.795; with Torsin-1A (Homo sapiens) [9] it was -0.533; in test [10], -0.345. For the same compound, the z-score in [2] is -1.78 (inactive); in [3], -0.555 (inactive); in test [4], 2.59 (inactive); in [5], -1.23 (inactive).

`CCOC(=O)C1=C[C@@H](C(C)C)N(S(=O)(=O)c2ccc(C)cc2)[C@H]1c1ccccc1F`: the composite z-score in test [1] turned out to be 0.197; in test [6] it was 1.08; in test [7], 0.0816; with Torsin-1A (Homo sapiens) [8], 0.345; with Torsin-1A (Homo sapiens) [9], 1.15; in test [10], 0.394. Moreover, the z-score in test [2] is -2.77 (inactive); in test [3], -0.0791 (inactive); in test [4], -0.527 (inactive); in test [5], -0.0445 (inactive).

Regarding `NCCCCCNC(=O)[C@H]1C[C@H]2C(=O)N3CCC[C@H]3C(=O)N2[C@H]1c1ccc(O)cc1`, the composite z-score worked out at 0.354 in [1]; 1.23 in test [6]; 0.336 in [7]; 1.66 in the test with Torsin-1A (Homo sapiens) [8]; 1.09 with Torsin-1A (Homo sapiens) [9]; 1.65 in test [10]. Moreover, the z-score in [2] was 0.173 (inactive); in test [3], -0.12 (inactive); in test [4], 0.285 (inactive); in test [5], 0.165 (inactive).

Turning to `CCCCCCc1nc(-c2ccc(-c3ccc(Cl)c(Cl)c3)o2)cc2c1[Si](C(C)C)(C(C)C)O[C@H]2c1ccccc1`, the composite z-score is -0.355 in test [1]; -0.711 in test [6]; -0.0719 in test [7]; -0.512 with Torsin-1A (Homo sapiens) [8]; 0.978 with Torsin-1A (Homo sapiens) [9]; -0.434 in test [10]. Also, the z-score was -0.731 (inactive) in [2], -0.206 (inactive) in [3], -0.113 (inactive) in [4] and 0.497 (inactive) in test [5].

Consider `CCOC(=O)C[C@H]1[C@H](OC(=O)c2ccc(-c3ccccc3)cc2)[C@@H](NC(=O)c2ccccc2)c2cc(OCCCO)ccc2N1C(=O)Cc1ccc(OC)cc1`, for which the composite z-score in test [1] was 0.0137; in test [6], -0.238; in [7], 0.0001; in the test with Torsin-1A (Homo sapiens) [8], -0.0369; with Torsin-1A (Homo sapiens) [9], -0.456; in test [10], 0.0151. Besides, the z-score in test [2] was 0.0974 (inactive); in test [3] it was -0.962 (inactive); in test [4], 0.0035 (inactive); in test [5] it was -0.701 (inactive).

For the compound `CC(c1ccccc1)C(O)C1C=CC2C(=O)N(C)C(=O)C2N1NC(=O)OC(C)(C)C` (stereo not given), the composite z-score in test [1] was 0.472; in test [6] it was 2.15; in [7], 0.19; in the test with Torsin-1A (Homo sapiens) [8], 0.516; with Torsin-1A (Homo sapiens) [9] it was 1.13; in test [10] it was -0.656. Also, the z-score in [2] was 0.834 (inactive); in [3] it was 0.059 (inactive); in test [4], 0.622 (inactive); in test [5], -0.434 (inactive).

For the compound `CC(C)CCC[C@@H](C)[C@H]1CC[C@@]2(C)C3=C(CC[C@]12C)[C@@]1(C)CC[C@H](OC(=O)c2ccc(C(F)(F)F)nc2)C(C)(C)C1CC3` (stereo not given in full), the composite z-score in test [1] was 0.0419; in test [6], 0.536; in [7], 0.0411; in the test with Torsin-1A (Homo sapiens) [8], 0.379; with Torsin-1A (Homo sapiens) [9], 0.347; in test [10], 1.04. In addition, the z-score in test [2] is -0.878 (inactive); in test [3] it was -0.14 (inactive); in [4] it was 0.399 (inactive); in [5] it was -0.121 (inactive).

Take `CC(C)C(=C=CC[C@H](O)c1ccc(CO)o1)CCO`: the composite z-score in test [1] was -0.0164; in test [6] it was 0.0515; in test [7], -0.0963; with Torsin-1A (Homo sapiens) [8] it was 0.385; in the test with Torsin-1A (Homo sapiens) [9] it was 0.291; in test [10], 1.71. In addition, the z-score in [2] was 0.243 (inactive); in test [3] it was -0.0587 (inactive); in test [4] it was 1.87 (inactive); in test [5], 1.33 (inactive).

For the compound `CN1C(=O)C2C=CC(C(O)c3ccc(F)cc3)N(N(c3ccccc3)c3ccccc3)C2C1=O` (stereo not given), the composite z-score was -0.0512 in [1]; 0.453 in test [6]; 0.0047 in test [7]; -0.182 with Torsin-1A (Homo sapiens) [8]; 0.361 in the test with Torsin-1A (Homo sapiens) [9]; -0.647 in [10]. The z-score was 0.319 (inactive) in test [2], -0.0417 (inactive) in test [3], -0.708 (inactive) in test [4] and 0.677 (inactive) in test [5].

As for `COCCCNC(=O)[C@@H]1c2ccccc2C(=O)N(Cc2ccccc2)[C@H]1c1ccc(CO)cc1`, the composite z-score was 0.23 in [1]; 0.158 in [6]; 0.343 in test [7]; 0.662 with Torsin-1A (Homo sapiens) [8]; 1.29 with Torsin-1A (Homo sapiens) [9]; 0.857 in test [10]. Further, the z-score in [2] is 0.285 (inactive); in test [3], 0.397 (inactive); in [4] it was 0.648 (inactive); in test [5] it was -1.01 (inactive).

On to `CC1CC/C=C\[C@H]2OC34C=CCN(Cc5ccccc5)C(=O)[C@H]3N(C(C)CO)C(=O)[C@@H]4C2C(=O)O1` (stereo not given in full), for which the composite z-score in test [1] was -0.125; in [6] it was -0.556; in test [7], -0.0822; with Torsin-1A (Homo sapiens) [8], -0.859; with Torsin-1A (Homo sapiens) [9] it was -0.119; in test [10] it was 0.473. Moreover, the z-score is 0.0111 (inactive) in [2], 0.647 (inactive) in test [3], 1.68 (inactive) in test [4] and -0.0203 (inactive) in [5].

In the case of `COC(=O)C(CC#Cc1ccc2c(c1)[C@]1(C(=O)N2)[C@H](c2ccccc2OCCO)N2[C@H](c3ccccc3)[C@H](c3ccccc3)OC(=O)[C@H]2[C@@H]1C(N)=O)C(=O)OC`, the composite z-score worked out at 0.136 in test [1]; 1.5 in test [6]; 1.26 in [7]; 0.412 with Torsin-1A (Homo sapiens) [8]; 0.434 with Torsin-1A (Homo sapiens) [9]; 0.111 in test [10]. Further, the z-score in test [2] is -5.98 (inactive); in [3] it was 0.502 (inactive); in [4], -0.0515 (inactive); in [5] it was 1.02 (inactive).

Turning to `CN(C)CCCCCCNC(=O)[C@@H]1C[C@@H]2C(=O)N3CCC[C@H]3C(=O)N2[C@@H]1c1ccc(O)cc1`, the composite z-score in [1] was 0.21; in test [6] it was -0.331; in [7], 0.138; in the test with Torsin-1A (Homo sapiens) [8] it was 1.4; in the test with Torsin-1A (Homo sapiens) [9], 1.46; in test [10], 2.17. Moreover, the z-score was -0.892 (inactive) in [2], -0.999 (inactive) in test [3], 0.561 (inactive) in [4] and -0.439 (inactive) in [5].

Regarding `C=CCNC(=O)[C@@H]1[C@H]2C(=O)O[C@H](c3ccccc3)[C@H](c3ccccc3)N2[C@H](c2ccc(OCCO)cc2)[C@@]12C(=O)N(C(=O)OCCOC)c1ccc(C#CCNC(N)=O)cc12`, the composite z-score is 0.372 in [1]; 0.348 in [6]; 0.115 in [7]; 0.609 with Torsin-1A (Homo sapiens) [8]; 0.733 with Torsin-1A (Homo sapiens) [9]; 1.56 in test [10]. Also, the z-score in test [2] is -1.1 (inactive); in test [3], 0.388 (inactive); in test [4] it was 0.505 (inactive); in [5], -0.419 (inactive).

`COC(=O)[C@@]1(Cc2ccccc2)[C@H]2c3cc(C(=O)N4CCCC4)n(Cc4ccc(O)c(OC)c4)c3C[C@H]2CN1C(=O)c1ccccc1`: the composite z-score is 0.343 in test [1]; 0.211 in [6]; 0.198 in test [7]; -0.0034 with Torsin-1A (Homo sapiens) [8]; 0.0381 in the test with Torsin-1A (Homo sapiens) [9]; -1.39 in test [10]. Also, the z-score in [2] was -2.34 (inactive); in test [3], 0.633 (inactive); in [4], 2.5 (inactive); in [5], 0.333 (inactive).

In the case of `[N-]=[N+]=Nc1ccccc1C[C@]1(C(=O)NCC(O)CO)N=C(c2ccc(OCCCO)cc2)O[C@H]1c1ccccc1` (stereo not given in full), the composite z-score in [1] was -0.541; in [6] it was 0.204; in test [7], 0.0134; with Torsin-1A (Homo sapiens) [8], -0.268; in the test with Torsin-1A (Homo sapiens) [9] it was 0.089; in [10], -1.61. The z-score in test [2] is -3.23 (inactive); in test [3], 0.382 (inactive); in [4], 1.19 (inactive); in test [5], -1.55 (inactive).
